# Measured values from PubChem BioAssay (NCI).
# The panel holds about 83,000 compounds, 20% with a hit somewhere; the sample as a whole holds those more often.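 Single-dose data. Exposure time 48 hours. Values below 10 considered active.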 Unmarked numbers belong to inactive results. The source made the active and inactive calls.
# How the values were obtained:
# Test in all cases: NCI-60 one-dose screen, 48 h (100 = growth as untreated, 0 = no growth, -100 = all killed)
# Details in all cases: 10 µM
# EKVX NSCLC = system: EKVX NSCLC
# SN12C renal = system: SN12C renal
# UO-31 renal = system: UO-31 renal
# TK-10 renal = system: TK-10 renal
# ACHN renal = system: ACHN renal
# CAKI-1 renal = system: CAKI-1 renal
# A498 renal = system: A498 renal
# CCRF-CEM leukemia = system: CCRF-CEM leukemia
# MOLT-4 leukemia = system: MOLT-4 leukemia
# SR leukemia = system: SR leukemia
# RPMI-8226 leukemia = system: RPMI-8226 leukemia
# OVCAR-8 ovarian = system: OVCAR-8 ovarian
# OVCAR-5 ovarian = system: OVCAR-5 ovarian
# OVCAR-4 ovarian = system: OVCAR-4 ovarian
# SK-OV-3 ovarian = system: SK-OV-3 ovarian
# IGROV1 ovarian = system: IGROV1 ovarian
# OVCAR-3 ovarian = system: OVCAR-3 ovarian
# HS 578T breast = system: HS 578T breast
# NCI/ADR-RES ovarian = system: NCI/ADR-RES ovarian
# T-47D breast = system: T-47D breast
SMILES,growth (EKVX NSCLC),growth (SN12C renal),growth (UO-31 renal),growth (TK-10 renal),growth (ACHN renal),growth (CAKI-1 renal),growth (A498 renal),growth (CCRF-CEM leukemia),growth (MOLT-4 leukemia),growth (SR leukemia),growth (RPMI-8226 leukemia),growth (OVCAR-8 ovarian),growth (OVCAR-5 ovarian),growth (OVCAR-4 ovarian),growth (SK-OV-3 ovarian),growth (IGROV1 ovarian),growth (OVCAR-3 ovarian),growth (HS 578T breast),growth (NCI/ADR-RES ovarian),growth (T-47D breast)
Cc1cc2ccccc2nc1-c1ccccc1F,107%,110%,97.3%,130%,112%,99%,96.2%,96.9%,111%,110%,101%,102%,106%,117%,96.4%,129%,105%,106%,112%,
O=C(Nc1ccncc1)C(=O)c1cn(S(=O)(=O)c2cccc3ccccc23)c2ccccc12,46.9%,92%,58.5%,88.3%,87.2%,60.4%,80%,59.5%,69%,21.2%,43.1%,92.4%,102%,79.6%,87.9%,73.8%,88.2%,100%,78.4%,
COc1ccc(/C=C/C(=O)Nc2ccc(-c3nc4ccc(F)cc4s3)cc2)cc1,85.3%,93.8%,84.2%,104%,107%,95.5%,105%,81.3%,71.8%,80.8%,75.4%,103%,112%,83.2%,114%,104%,113%,111%,111%,
COc1cc(-c2nc(-c3nnc(-c4ccccc4Cl)o3)c3ccccn23)cc(OC)c1OC,92.2%,82.9%,67.6%,106%,68.3%,86.2%,84.3%,51.4%,56.3%,72.2%,50.2%,47.8%,92.5%,77.4%,84.5%,111%,86.4%,83.1%,66.4%,61.4%
CC(=O)/C(=C/c1ccccc1)C(=O)CC(C)C,99.6%,108%,83.1%,84.2%,84.7%,100%,96.1%,9% (active),34.1%,1.48% (active),18.4%,75.2%,93.9%,103%,106%,98.8%,75.1%,89.6%,93.5%,107%
COc1cc(-c2nc(-c3nnc(-c4ccc(F)c(Cl)c4)o3)c3ccccn23)cc(OC)c1OC,64.2%,43.9%,29.5%,56.7%,10.7%,58%,40.6%,68.6%,67%,42.4%,35.3%,-28.2% (active),67.6%,-40.4% (active),-4.85% (active),72.9%,22.3%,58.6%,21%,30.4%
CC(C)(C)NC/C(=C\c1ccccc1)C(=O)c1ccccc1,24.7%,-45.8% (active),-83.3% (active),0.816% (active),-50.9% (active),-7.54% (active),64.4%,10.7%,10.3%,-1.67% (active),-0.943% (active),-29.1% (active),-42.7% (active),30.7%,57.9%,0.595% (active),-43.1% (active),38.2%,-30.7% (active),
Clc1ccccc1N=Cc1ccc2c(c1)OCO2,99.7%,92%,80%,107%,111%,93.6%,102%,88.8%,87.9%,89%,96.2%,103%,105%,104%,108%,111%,116%,117%,106%,109%
